# PAFAH2 FP inh: inhibitors of human PAFAH2. Q99487. recombinant PAFAH2, FP-rhodamine activity probe, fluorescence polarization. inhibition, % at 3.39 µM. 340,000 tested, 0.99% active. AID 492956;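 active = inhibition above the mean over all tested compounds plus 3 SD, cut at about 30% in these data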;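 note: inhibitors block probe labeling of enzyme so polarization drops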
# EBNA-1 inh: blocks EBNA-1 binding to DNA | EBNA-1 DNA binding, fluorescence polarization | inhibition, % at 14.8 µM | 300,000 tested, 0.34% active | AID 1950; in the data active = inhibition above about 28%
# pPAFAH inh: inhibitors of human plasma PAF acetylhydrolase (pPAFAH); Q13093; recombinant pPAFAH, FP-rhodamine probe fluorescence polarization; inhibition, % at 3.39 µM; 330,000 tested, 1.5% active; AID 463082;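 active = inhibition above the mean inhibition across the screen plus 3 SD, cut at about 25% in these data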;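 note: inhibitors block binding of the rhodamine activity-based probe so polarization drops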
# ZTA DNA inh: ZTA (EBV) inhibition in EBNA-1 counter-screen; inhibition, % at 11 µM; AID 2234; 320,000 tested, 0.15% active; ZTA-DNA binding, fluorescence polarization; P03206; in the data active = inhibition above about 33%
# PAFAH1B2 FP inh: PAFAH1B2 (human) inhibition; P68402; recombinant PAFAH1B2, FP-rhodamine activity probe, fluorescence polarization; inhibition, % at 3.39 µM; 340,000 tested, 1.2% active;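 active = inhibition above the mean of all tested compounds plus 3 SD, cut at about 24% in these data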
# Target sequence (P68402 whole entry, looked up): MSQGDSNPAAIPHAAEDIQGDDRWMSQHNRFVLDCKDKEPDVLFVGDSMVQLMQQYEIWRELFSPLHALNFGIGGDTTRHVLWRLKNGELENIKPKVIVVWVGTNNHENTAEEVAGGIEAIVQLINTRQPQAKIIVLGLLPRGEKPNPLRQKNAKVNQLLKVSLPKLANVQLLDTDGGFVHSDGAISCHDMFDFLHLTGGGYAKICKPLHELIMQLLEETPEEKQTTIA
# PAFAH1B3 inh: blocks human PAF acetylhydrolase 1B catalytic subunit 3; Q15102; recombinant PAFAH1B3, FP-rhodamine probe, fluorescence polarization; 340,000 tested, 0.28% active; inhibition, % at 3.39 µM;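 active = inhibition above the screen-wide average of all tested compounds plus 3 SD, cut at about 25% in these data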
# Target sequence (Q15102 whole entry, looked up): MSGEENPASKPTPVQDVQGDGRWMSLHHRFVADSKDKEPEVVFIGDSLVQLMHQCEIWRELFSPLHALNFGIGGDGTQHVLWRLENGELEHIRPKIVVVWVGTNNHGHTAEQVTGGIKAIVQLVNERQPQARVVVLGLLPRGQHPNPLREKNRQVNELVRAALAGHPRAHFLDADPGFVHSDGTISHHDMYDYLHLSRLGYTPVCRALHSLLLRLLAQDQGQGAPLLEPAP
# Hits are given with their value; - = inactive; . = no result given. Only some compounds are listed: those with a hit (about 2.9% of all), similar ones and a draw of the others.
SMILES,PAFAH2 FP inh,EBNA-1 inh,pPAFAH inh,ZTA DNA inh,PAFAH1B2 FP inh,PAFAH1B3 inh
S=c1[nH]nc(-c2ccc(Br)cc2)n1Cc1ccccc1,-,-,-,-,-,-
C/C(=N\N=c1/scc(C)n1Cc1ccco1)c1cccc([N+](=O)[O-])c1,-,-,-,-,-,-
O=C(COc1ccccc1Cc1ccccc1)Nc1cccc(S(=O)(=O)N2CCOCC2)c1,-,.,-,-,-,-
O=C(Nc1ccccc1F)c1cc2nc(C(F)F)cc(C(F)F)n2n1,-,-,-,-,-,-
Nc1nccnc1C(=O)OCC(=O)NCCc1ccc(S(N)(=O)=O)cc1,-,-,-,-,-,-
O=C1C[C@@H](c2ccc(O[C@@H]3O[C@H](CO)[C@@H](O)[C@H](O)[C@H]3O)cc2)Oc2cc(O)ccc21,-,-,-,-,-,-
CC(OC(=O)C1CCN(c2ccc(C(F)(F)F)cn2)CC1)C(=O)Nc1cccc([N+](=O)[O-])c1 (configuration not stated),-,.,-,-,-,-
Cc1cc(=O)[nH]c(N/N=C/c2cc(C)n(-c3ccccc3)c2C)n1,-,-,31,-,-,-
O=C(CC1CCCC1)N1CCCC(Nc2ccc(F)cc2)C1 (configuration not stated),-,-,-,-,-,-
O=C(c1ccc2c(=O)n(CC3CCCO3)c(=S)[nH]c2c1)N1CCN(c2ccccc2)CC1 (configuration not stated),-,-,-,-,-,-
CC1(C)CC(=NNC(=O)c2n[nH]c3c2CCC3)CC(C)(C)N1,-,-,-,-,-,-
Cc1cc2cc(C(c3nnnn3Cc3ccccc3)N3CCc4ccccc43)c(=O)[nH]c2cc1C (configuration not stated),-,-,-,-,-,-
COc1cccc(/C=C2/Sc3ccc(C(=O)NCCN4CCCC4)cc3NC2=O)c1,-,-,34.3,-,-,-
NS(=O)(=O)c1ccc(CCNC(=O)c2ccc3nccnc3c2)cc1,-,.,30,.,-,-
CCOC(=O)C1CCN(C(=O)CCN2C(=O)C3C4C=CC(C4)C3C2=O)CC1 (configuration not stated),-,-,29,-,-,-
Cn1c(=O)c2c(ncn2CC(=O)OCC(=O)Nc2cccc(Cl)c2)n(C)c1=O,-,-,-,-,-,-
CCC1CCC2(CC1)SCC(=O)N2c1ccccc1 (configuration not stated),.,-,-,-,.,.
COc1cccc(N2CCN(C(=O)/C=C/c3ccco3)CC2)c1,-,-,-,-,-,-
O=C(CSc1nnc(SCc2ccccc2)s1)N/N=C/C=C\c1ccco1,-,-,28,-,-,-
O=C(O)c1ccccc1NC(c1ccccc1)c1ccc(Cl)cc1 (configuration not stated),-,-,-,-,41.2,-
O=C(Nc1ccccn1)C1(c2ccccc2)CCCC1,-,-,-,-,26,-
CC12CCC(C/C1=N\N=C1\NC(=O)/C(=C\c3cccc(Br)c3)S1)C2(C)C (configuration not stated),-,-,26.9,-,-,-
Nc1c(/C=C2/C=CC(=O)C(O)=C2)c(=O)nc2sc(CC(=O)N3CCOCC3)nn12,-,.,.,.,26,-
CCc1ccc(NC(=O)C(=O)NCC2CCCN2S(=O)(=O)c2cccs2)cc1 (configuration not stated),-,-,-,-,-,-
CC(=O)Nc1ccc(/C(N=Nc2ccccc2)=N/N=C(N)N)cc1,-,.,.,.,-,-
SMILES,PAFAH2 FP inh,EBNA-1 inh,pPAFAH inh,ZTA DNA inh,PAFAH1B2 FP inh,PAFAH1B3 inh
Cc1ccc(-c2nn(-c3ccccc3)cc2C2CC(c3cccs3)=NN2C(=O)CCC(=O)O)cc1 (configuration not stated),-,-,-,-,-,-
O=C(O)c1ccc(N=N/C(=N\Nc2ccc(C(=O)O)cc2)c2ccccc2)cc1,-,-,27,-,-,-
O=c1o[nH]c(-c2ccccc2)c1-c1ccccc1,.,-,-,-,.,.
CCOC(=O)CSc1nc2ccc(N3CCOCC3)cc2c(=O)n1Cc1ccc2c(c1)OCO2,.,-,32,-,.,.
N#Cc1c(-c2ccccc2)nc(SCC(=O)N2c3ccccc3Sc3ccccc32)[nH]c1=O,-,-,-,-,24,-
COc1ccc(NS(=O)(=O)c2cccc(C(=O)NCC(c3ccc(OC)cc3)N3CCOCC3)c2)cc1 (configuration not stated),-,-,32.0,-,-,-
CCOc1ccc(NC(=O)CN(C)C(=O)c2ccccc2SCc2c(C)noc2C)cc1OCC,-,-,-,-,-,-
N#Cc1c(-c2ccccc2)nc(SCC(=O)N(c2ccccc2)c2ccccc2)[nH]c1=O,-,-,-,-,39,-
Cc1ccccc1NS(=O)(=O)c1ccc(OCC(=O)N2CCCC2)cc1,-,-,-,-,-,-
S=C(NN=C1CCCCCC1)Nc1ccc(Cl)cc1,-,-,-,-,-,-
CC(=O)N1CCN(c2ccc(OC[C@H]3CO[C@](Cn4ccnc4)(c4ccc(Cl)cc4Cl)O3)cc2)CC1,-,-,26,-,-,-
COCCN(C(=O)CC(C)(C)C)c1nnc(-c2cccnc2)s1,-,-,-,-,-,-
COc1cccc(N=c2oc3cc(O)ccc3cc2C(=O)NCC2CCCO2)c1 (configuration not stated),-,-,25,-,-,-
O=C(O)CCn1cc(C2CC(c3ccccc3)=NN2c2ccccc2)c(-c2ccccc2)n1 (configuration not stated),-,-,26.5,-,-,-
O=C(N/C=C/c1ccco1)OCc1ccccc1,-,-,26,-,-,-
O=S(=O)(NC(=NC1CCCCC1)c1ccccc1F)c1ccccc1,-,-,-,-,-,-
O=C(Nc1ccncc1)C1(c2ccccc2)CCCC1,-,-,-,-,27,-
Cc1ccc(N2CCN(C(=O)NC3CCCCC3)CC2C)cc1 (configuration not stated),-,-,-,-,-,-
CC(=O)N1CCOc2ccc(S(=O)(=O)NCCc3ccc(C)cc3)cc21,-,-,-,-,32,-
CCc1nnc(NC(=O)CSc2sc3c(O)cc(=O)[nH]c3c2C#N)s1,-,-,32,-,-,-
O=C(CCSc1ccc(Cl)cc1)NC1CCCC1,-,-,-,-,26,-
COc1cccc(-c2coc3c(C)c4oc(=O)c(CCC(=O)O)c(C)c4cc23)c1,-,-,24.9,-,-,-
O=C(O)c1[nH]c2ccccc2c1C(c1cc(Br)ccc1O)c1c(C(=O)O)[nH]c2ccccc12,-,-,-,-,94,-
Cc1ccc(NC(=O)COC(=O)C2(C)CC2(Cl)Cl)cc1S(=O)(=O)N1CCOCC1 (configuration not stated),-,.,.,.,-,-
Cc1ccc(C(=O)Nc2ncc(Cc3ccc(F)cc3)s2)o1,-,-,-,-,28.2,-
SMILES,PAFAH2 FP inh,EBNA-1 inh,pPAFAH inh,ZTA DNA inh,PAFAH1B2 FP inh,PAFAH1B3 inh
COc1ccc(S(=O)(=O)NCCc2c(C)nn(C)c2Oc2ccccc2)cc1,-,-,-,-,-,-
C/C(=N\NC(=O)c1ccc(Br)cc1)C1C(=O)c2ccccc2C1=O,-,-,25,-,-,29
Cc1ccc(SCC(=O)OCC(=O)N(C)CC(=O)Nc2ccc(F)cc2)cc1,-,-,27,-,44,-
O=c1c2ccccc2nc(COc2ccccc2)n1/N=C/c1cc([N+](=O)[O-])ccc1O,-,-,26,-,-,-
Cc1ccc(CNC(=O)COc2ccc(S(=O)(=O)N3CCOCC3)cc2)cc1,-,-,28,-,-,-
Cc1c(NC(=S)NNC(=O)CCC(=O)O)c(=O)n(-c2ccccc2)n1C,-,-,-,-,-,-
Cc1nc2ccc(S(=O)(=O)NCC(=O)NCCc3ccc(Cl)cc3)cc2s1,-,-,-,-,24.5,-
O=C(CN1CCN(c2ccc(O)cc2)CC1)Nc1ccc(SC(F)F)cc1,-,-,32.6,-,-,-

# Screening results (PubChem BioAssay)
